The record followed here is PubChem BioAssay AID488969 (Vanderbilt High Throughput Screening Facility, 2010).

In all, about 110,000 compounds were measured (“z-score”: median about -0.1, highest 2% from about 2 on). What follows is part of a selection rich in the highest values, with near analogues and random picks from the rest. The source made the active and inactive calls.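 How the source made its calls: active means z-score in the third read window above 3 or below -3; inactive means the rest.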

For this assay, the target named is Metabotropic glutamate receptor 8 (Rattus norvegicus) (UniProt P70579). Kind of assay: rat mGluR8 modulators via GIRK flux, primary screen, cell-based, thallium flux, HTS (AID 488969). As to conditions: HEK293 rat mGluR8, GIRK (G protein-gated inwardly rectifying potassium channel) thallium flux, FluoZin2; at 10 µM; stronger effect = higher value; submaximal glutamate (EC20) added with thallium.
Sequence of Metabotropic glutamate receptor 8 (Rattus norvegicus) (P70579 whole entry, looked up): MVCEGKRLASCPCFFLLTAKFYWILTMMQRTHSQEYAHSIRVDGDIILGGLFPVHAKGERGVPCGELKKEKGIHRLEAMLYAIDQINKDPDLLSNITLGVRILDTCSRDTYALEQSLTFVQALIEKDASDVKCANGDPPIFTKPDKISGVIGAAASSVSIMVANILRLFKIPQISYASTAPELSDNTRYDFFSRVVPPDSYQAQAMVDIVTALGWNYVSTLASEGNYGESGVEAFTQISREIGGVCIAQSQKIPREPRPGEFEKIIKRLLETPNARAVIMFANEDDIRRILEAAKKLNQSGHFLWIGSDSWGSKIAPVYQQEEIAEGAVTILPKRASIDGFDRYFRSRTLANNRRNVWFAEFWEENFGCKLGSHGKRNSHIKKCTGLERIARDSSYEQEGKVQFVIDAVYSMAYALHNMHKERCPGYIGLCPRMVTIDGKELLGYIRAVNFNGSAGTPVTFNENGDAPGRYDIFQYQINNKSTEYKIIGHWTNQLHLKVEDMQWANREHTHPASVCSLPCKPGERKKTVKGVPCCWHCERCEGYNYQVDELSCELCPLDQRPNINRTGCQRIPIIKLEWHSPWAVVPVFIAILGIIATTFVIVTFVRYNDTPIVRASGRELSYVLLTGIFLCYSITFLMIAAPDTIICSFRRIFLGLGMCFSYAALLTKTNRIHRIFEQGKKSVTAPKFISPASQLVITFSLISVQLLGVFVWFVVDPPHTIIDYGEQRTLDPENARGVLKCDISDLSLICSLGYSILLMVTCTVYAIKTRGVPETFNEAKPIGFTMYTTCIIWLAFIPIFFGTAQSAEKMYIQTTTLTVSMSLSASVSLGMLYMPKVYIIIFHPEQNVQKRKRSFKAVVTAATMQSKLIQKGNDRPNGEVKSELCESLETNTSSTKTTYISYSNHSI
Compound `Cc1cccc(OCCn2c(S(=O)(=O)O)nc3ccccc32)c1` gave a z-score of 0.0442. In turn, `CCN(CC)C(=O)c1cc2cc(Br)ccc2oc1=O` returned a z-score of 0.312. As to `Cc1ccccc1NC(=O)C(=O)NC(C)CCc1ccccc1` (stereo unspecified), the z-score is 7.37 (active).

In the case of `CCOCC(=O)Nc1nc2ccc(C)cc2s1`, the z-score is -0.0136. Take `Cc1cc(C)[n+]2n1C(=O)C(c1ccccc1)=C2[O-]`: the z-score amounted to 2.57.

In turn, `CC1=CC(C)(C)N(C(=O)c2ccccc2)c2ccc(C)cc21` came in with a z-score of -0.576. The figure for `O=C(Nc1ccccc1)c1ccc(S(=O)(=O)NCc2ccco2)cc1` is -0.18; for `CCOc1ccccc1Nc1ncccc1C(=O)N1CCCC1` it is 1.1; for `Cc1nn(C)cc1CNC(=O)Nc1ccc(Br)cc1Cl` it is -0.126. `Cc1nc2ccccn2c1-c1nnco1`: the z-score came out at 0.116. The figure for `O=C1/C(=C/c2ccc(N3CCCC3)cc2)NC(=S)N1C1CC1` is 2.85. On to `O=C(NCc1cn(-c2ccccc2)nc1-c1ccccc1)c1cccc([N+](=O)[O-])c1`, for which the z-score amounted to -0.314. The same measure for `Cc1ccc(C2=[N+]([O-])C3(CCCCC3=O)N(O)C2(C)C)cc1` (stereo unspecified): 0.0871; for `CCCCc1ccc(NC(=S)Nc2cccnc2)cc1`: 2.66; for `N#CC(C#N)=C1C=C2C=C(N3CCCCC3)CCC2CC1` (stereo unspecified): 10.9 (active). The compound `O=C(N/N=C/c1ccc2c(c1)OCO2)C1COc2ccccc2O1` (stereo unspecified) had a z-score of 0.435. Consider `O=C(NC1CCCC1)c1cccc(NC(=O)c2ccco2)c1`, for which the z-score was 0.253. `O=C(c1ccccc1)c1ccc(OCCCCN2CCCCC2)cc1` registered a z-score of -0.455.

`O=C(Nc1nc(-c2ccc(Cl)s2)cs1)c1ccccc1` gave a z-score of 0.171. The figure for `CCOC(=O)c1ccc(NC(=O)c2cc(OC)c(OC)c(OC)c2Br)cc1` is 0.551; for `CN(C)CC(O)COc1cccc(OCC(O)CN(C)C)c1` (stereo unspecified) it is -0.132.

For `CN1CCN(S(=O)(=O)c2cccc(S(=O)(=O)c3ccc(Cl)cc3)c2)CC1`, the z-score is 0.2.

With `Cc1cc2oc(C(=O)N(Cc3ccccc3)C3CCS(=O)(=O)C3)cc(=O)c2cc1Cl` (stereo unspecified), the z-score is -0.141. The figure for `CCOc1ccc(Nc2oc(-c3ccccc3Cl)nc2C#N)cc1` is -0.217; for `CCC(C)NC(=O)COc1ccc(Br)c(C)c1` (stereo unspecified) it is 0.482. `COc1ccccc1/C=C/C(=O)NCC(=O)N/N=C/c1cccnc1`: the z-score is 0.376. The figure for `CCSc1nnc(NC(=O)C(Cc2ccccc2)n2cccc2)s1` (stereo unspecified) is 4.24 (active); for `CCOC(=O)C1CCCN(C(=O)c2cc(-c3ccccc3)on2)C1` (stereo unspecified) it is 3.22 (active). As to `CCSc1nnc(NC(=O)CSc2nnc(-c3c[nH]c4ccccc34)n2CC)s1`, the z-score is -1.46. `Cc1nn2c(NCCCN3CCOCC3)c3c(nc2c1-c1ccccc1)CCC3` registered a z-score of -0.0116. With `CCOC(=O)/C=c1\s/c(=C\c2ccc(C)cc2)c(=O)n1CC(=O)NCc1ccco1`, the z-score came out at 0.0354. Compound `COc1cc(CNCC(C)C)c(Br)cc1OCC(=O)NCc1ccccc1` showed a z-score of 0.232. Regarding `Cc1nn(C)c(C)c1/C=C(\C#N)C(N)=O`, the z-score is -0.273. The figure for `Cc1nc2ccccc2n1CC(O)Cn1c2ccccc2c2ccccc21` (stereo unspecified) is 0.752. The compound `CN1CCN(C(=O)c2cc(-c3ccccc3)on2)CC1` displayed a z-score of 0.0853.

Consider `CC(C)(C)NC(=O)c1cc(Cl)ccc1[N+](=O)[O-]`, for which the z-score was -0.172. `O=C(NC(=S)Nc1nc(-c2ccccc2)cs1)c1cccs1` yielded a z-score of 1.03. In turn, `CCOC(=O)CSC1=Nc2ccccc2C2=NC(CC(=O)NCc3cccs3)C(=O)N12` (stereo unspecified) registered a z-score of 0.253. Regarding `Nc1ccccc1SCC(=O)Nc1ccc(N2CCOCC2)cc1`, the z-score worked out at 2.53. In the case of `S=C(NC1CCCCC1)N(CCc1nc2ccccc2[nH]1)C1CCCC1`, the z-score was -1.02. The figure for `Cc1cc(SC(C)C(=O)NCC(=O)Nc2ccc(F)c(F)c2F)nc2ccccc12` (stereo unspecified) is -0.101; for `BrC(/C=N/Nc1nc(N2CCOCC2)nc(N2CCOCC2)n1)=C/c1ccccc1` it is -0.171; for `CCCCN(CC)CCCNC(=O)CC1Nc2ccccc2NC1=O` (stereo unspecified) it is 0.0522. On to `CCOC(=O)CNC(=O)CSc1nc(N(C)C)nc(N2CCOCC2)n1`, for which the z-score was -0.116. Turning to `O=C(NC(=S)N1CCN(c2c(Cl)cccc2[N+](=O)[O-])CC1)c1cccs1`, the z-score was -4.63 (active). For `O=C(c1ccc(Cl)cc1)c1cnc2ccccn12`, the z-score was -0.0464. `COC(=O)c1ccc(CSc2ccc3nnc(-c4cccc(F)c4)n3n2)o1` displayed a z-score of -0.901.

`CCOC(=O)/C=C1\CC(=O)Nc2cc(C)c(C)cc2N1` registered a z-score of 0.197. `Cc1ccccc1Nc1nc2ccccc2s1` registered a z-score of 0.103. `CCCCN(CCCC)C(=S)NC(=O)c1ccccc1Cl` showed a z-score of -0.755. In turn, `N#Cc1ccc(-c2ccc(OCC(O)Cn3nnc4ccccc43)cc2)cc1` (stereo unspecified) gave a z-score of -0.106. Turning to `O=C(NC(=S)Nc1ccc(N2CCOCC2)c(Cl)c1)c1cncc(Br)c1`, the z-score is 7.69 (active). For `COc1cccc(C(C(=O)NC2CCCC2)N(Cc2ccco2)C(=O)c2ccco2)c1OC` (stereo unspecified), the z-score is -0.188.

The compound `CCCCCn1c(=N)n(CC(O)COc2ccccc2OC)c2ccccc21` (stereo unspecified) had a z-score of -1.11. `O=C(OCCN1C(=O)c2cccc3c(N4CCOCC4)ccc(c23)C1=O)c1ccc(Cl)cc1` displayed a z-score of -0.758. For `CCCCNC(=O)CSc1nc2cc(OC)c(OC)cc2c(=O)n1Cc1ccc(OC)cc1`, the z-score amounted to -0.298. Regarding `Cc1sc2ncnc(SCC(=O)N3CCCC3)c2c1C`, the z-score was 0.342. Turning to `CSc1nc2ccccc2cc1/C=C(\C#N)c1cccc(C)c1`, the z-score was 3.99 (active).

In the case of `C=CCNC(=O)C1CC(=O)N(c2ccc(OCC(=O)Nc3ccc(C)cc3)cc2)C1` (stereo unspecified), the z-score was determined as 0.104. The figure for `Cn1c(N2CCC(C(N)=O)CC2)nc2c1c(=O)n(Cc1cccc(Br)c1)c(=O)n2C` is -1.26; for `NC1=NC(=O)/C(=C/c2cccs2)S1` it is -0.848. Compound `O=C(Nc1nnc(CSCc2ccc(F)cc2)s1)c1cccc([N+](=O)[O-])c1` gave a z-score of -0.37. Compound `CCC(=O)Nc1c(C(=O)N2CCCCCC2)cnn1-c1ccc(C)c(C)c1` displayed a z-score of 2.47. `COC(=O)NCc1ccc(S(=O)(=O)N2CCOCC2)cc1`: the z-score is 0.235.

For `Cc1cc2c(cc1C)C(=O)NC(C)(C)C2`, the z-score is 5.66 (active). `Cc1cc(C)c(NC(=O)c2ccc(S(=O)(=O)N(C)C)cc2)c(C)n1` gave a z-score of -1.73. Turning to `O=c1ccc(/C=C/c2ccccc2)nn1Cc1ccc(Cl)cc1Cl`, the z-score is 0.353. The figure for `O=C(NC(=S)NCCN1CCOCC1)c1ccc(Cl)cc1Cl` is 0.241; for `COc1cc(NC(=O)CS(=O)(=O)c2ccc(C)cc2)cc(OC)c1OC` it is 3.72 (active).

The compound `Nc1[nH]n2c(=O)c3c(nc2c1N=Nc1ccc(Cl)cc1)CCCC3` had a z-score of -1.09. Regarding `O=C(/C=C/N1CCOCC1)c1ccc(-c2ccccc2)cc1`, the z-score was -0.364.
